The record followed here is PubChem BioAssay (EPA / NIEHS).

Active and inactive are the calls of the source. The calls were made as follows: active = hit-call score of the fitted dose curve at least 0.9, where 1 is the maximum; inactive = score below 0.9.

Read-out in one test: 3-Hydroxy-3-Methylglutaryl-CoA Synthase 2 (HMGCS2), HMGCS2 (gene 3158)
The experiment in a line: LTEA_HepaRG_HMGCS2: Life Technologies and Expression Analysis (LTEA) Assay for 3-Hydroxy-3-Methylglutaryl-CoA Synthase 2 (HMGCS2) using HepaRG (AID 2283504). The settings on record: mRNA level, 48 h; actives raise or lower the signal. In short, it runs like this:
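Differentiated human HepaRG cells were exposed in duplicate for 48 h in serum-free induction medium to eight concentrations (top 100 uM, half-log steps, 0.5% DMSO). HMGCS2 mRNA was quantified by TaqMan qRT-PCR, normalised to ACTB, GAPDH and POLR2A, then fitted bidirectionally against DMSO.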
Turning to `CCCCCCCCCCCCc1ccccc1S(=O)(=O)O`, the AC50 is 83.1 µM (active).

`OCCC(F)(F)C(F)(F)C(F)(F)C(F)(F)C(F)(F)C(F)(F)C(F)(F)C(F)(F)F`: the compound was called inactive.

Turning to `CCCCOCCO`, the result was inactive.

With `CCCCCCCCCCCCCCCS(=O)(=O)Oc1ccccc1`, the compound was called inactive.

For the compound `CC(C)(C)c1cccc(C(C)(C)C)c1O`, the outcome was inactive.

Turning to `CCC(=C(c1ccc(O)cc1)c1ccc(OCCN(C)C)cc1)c1ccccc1`, the half-maximal activity concentration (AC50) is 91.7 µM (active).

As to `CC(C)CCCCCCOC(=O)CCCCC(=O)OCCCCCCC(C)C`, the outcome was inactive.

Turning to `CN1CCN(c2ccccc2/C=C2\SCCN(c3ccc(Cl)c(Cl)c3)C2=O)CC1`, the AC50 is 60.3 µM (active).

As for `O=C(O)Cc1cc(I)c(Oc2cc(I)c(O)c(I)c2)c(I)c1`, the concentration at half-maximal activity (AC50) is 49.5 µM (active).

As to `CC(=O)CC(C)(C)O`, the result was inactive.

`CCN(CC)CCNc1ccc(CNC=O)c2sc3ccc(OC)cc3c(=O)c12`: the concentration at half-maximal activity (AC50) is 74.3 µM (active).

`OC1CCC(C2CCCCC2)CC1` (configuration not stated): the compound was classed as inactive.

With `O=c1c(-c2ccc(O)cc2)coc2cc(O)ccc12`, the compound was classed as inactive.

With `CN(C)C=O`, the compound was classed as inactive.

With `NC(=O)N(O)[C@@H]1C=C[C@H](Oc2cccc(Oc3ccc(F)cc3)c2)C1`, the AC50 was 40.6 µM (active).

Take `CC[C@H](C)[C@@H](C(=O)O)n1sc2ccccc2c1=O`: the call was inactive.

Read-out in another test: HGF (gene 3082)
Nature of the test: LTEA_HepaRG_HGF: Life Technologies and Expression Analysis (LTEA) Assay for Hepatocyte Growth Facto (HGF) using HepaRG (AID 2283505). Conditions: mRNA level, 48 h; actives raise or lower the signal. In short, it runs like this: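 Differentiated human HepaRG cells in serum-free induction medium were exposed in duplicate for 48 h to eight concentrations (top 100 uM, half-log steps, 0.5% DMSO). HGF mRNA was quantified by qRT-PCR, normalized to ACTB, GAPDH and POLR2A.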
For `CC(C)(C)c1cc(C(C)(C)C)c(O)c(C(C)(C)C)c1`, the compound was called inactive.

Regarding `Cc1cc(C)c(O)c(C)c1`, the call was inactive.

Consider `CCCCC(CC)COC(=O)CCCCC(=O)OCc1ccccc1` (configuration not stated), for which the result was inactive.

On to `c1ccc2c(c1)ccc1ccccc12`, for which the compound was classed as inactive.

On to `CCCCCCCCOC(=O)CCCCCCCCC(=O)OCCCCCCCC`, for which the call was inactive.

Consider `CC(C)(C)c1ccc(O)c(C(C)(C)C)c1`, for which the outcome was inactive.

Turning to `O=C(OCCOCCOC(=O)c1ccccc1)c1ccccc1`, the compound was classed as inactive.

In the case of `CCCOc1sc(C(=O)N2CCC(c3cc(CN)ccc3F)CC2)c(C)c1Br`, the compound was classed as inactive.

In the case of `CCc1nn(C2CCCCC2)c2cc(C3(C#N)CCC(C(=O)O)CC3)ccc12` (configuration not stated), the result was inactive.

For `COCC(C)OCC(C)O` (configuration not stated), the compound was classed as inactive.

As for `CC(C)(C)CC(C)(C)c1ccc(O)c(-n2nc3ccccc3n2)c1`, the outcome was inactive.

Consider `CC(O)CO` (configuration not stated), for which the compound was classed as inactive.

For the compound `COc1ccc([N+](=O)[O-])cc1N`, the compound was classed as inactive.

For the compound `CCCCCCCCCCCCN1CCCC1=O`, the compound was classed as inactive.

Turning to `OCCC(F)(F)C(F)(F)C(F)(F)C(F)(F)C(F)(F)C(F)(F)F`, the call was inactive.

As for `CCCCCCCCCCCCc1ccccc1S(=O)(=O)O`, the result was inactive.

`OCCC(F)(F)C(F)(F)C(F)(F)C(F)(F)C(F)(F)C(F)(F)C(F)(F)C(F)(F)F`: the outcome was inactive.

For the compound `CCCCOCCO`, the outcome was inactive.

Consider `CCCCCCCCCCCCCCCS(=O)(=O)Oc1ccccc1`, for which the outcome was inactive.

As for `CC(C)(C)c1cccc(C(C)(C)C)c1O`, the compound was classed as inactive.

Consider `CCC(=C(c1ccc(O)cc1)c1ccc(OCCN(C)C)cc1)c1ccccc1`, for which the outcome was inactive.

With `CC(C)CCCCCCOC(=O)CCCCC(=O)OCCCCCCC(C)C`, the result was inactive.

Take `CN1CCN(c2ccccc2/C=C2\SCCN(c3ccc(Cl)c(Cl)c3)C2=O)CC1`: the outcome was inactive.

As for `O=C(O)Cc1cc(I)c(Oc2cc(I)c(O)c(I)c2)c(I)c1`, the AC50 is 52.7 µM (active).

In the case of `CC(=O)CC(C)(C)O`, the call was inactive.

With `CCN(CC)CCNc1ccc(CNC=O)c2sc3ccc(OC)cc3c(=O)c12`, the call was inactive.

On to `OC1CCC(C2CCCCC2)CC1` (configuration not stated), for which the result was inactive.

With `O=c1c(-c2ccc(O)cc2)coc2cc(O)ccc12`, the result was inactive.

As for `CN(C)C=O`, the call was inactive.

Take `NC(=O)N(O)[C@@H]1C=C[C@H](Oc2cccc(Oc3ccc(F)cc3)c2)C1`: the compound was called inactive.

As to `CC[C@H](C)[C@@H](C(=O)O)n1sc2ccccc2c1=O`, the result was inactive.

As a reminder, the AC50 is the concentration at which the activity in the assay is half-maximal.
